Measured values published in PubChem BioAssay (NCI).
The panel holds about 79,000 compounds, 15% with a hit somewhere; the sample as a whole holds those more often. Unmarked numbers belong to inactive results. Calls of active or inactive are those of the source. Rule as the data show it: active = growth inhibition above about 70%; inactive = the rest.

Test: NCI Yeast Anticancer Drug Screen. Data for the mec2-1 strain (AID 157)
Conditions: S. cerevisiae mec2-1 strain, at 50.0 µM, hits give high values
Summary of the method: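 Each compound was tested on mec2-1 yeast, a strain altered in DNA damage repair or cell cycle control. Growth inhibition is reported relative to vehicle.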
In the case of `Cc1ccc(S(=O)(=O)OCCc2ccc(Cl)cc2)cc1`, the growth inhibition is reported as -10.3%. With `COC(=O)CC1(O)c2cc(OC)c3cccc(OC)c3c2CCC1(C)C(=O)OC` (stereo unspecified) the growth inhibition was 88.8% (active). Molecule `CC(C)CC(NC(=O)SCc1ccccc1)C(=O)O` (stereo unspecified) has a growth inhibition of 1.6%. In the case of `COc1ccc(/C=C/c2ccnc3ccccc23)cc1`, the growth inhibition is reported as 92.2% (active). For `N#CC1=C(N)OC(/C=C/c2ccccc2)=C(C#N)C1c1ccccc1` (stereo unspecified), the growth inhibition was 76.3% (active). For `COc1ccc(C(=O)C(CN2CCOCC2)CN2CCOCC2)cc1`, the growth inhibition was 97.2% (active). `N/N=C(/N)SCCCCCCCCCCS/C(N)=N/N` gave a growth inhibition of 48.5%. With `OC(CBr)C[n+]1cccc2cc(Cl)ccc21` (stereo unspecified) the growth inhibition was -13.4%. In the case of `O=C(O)C1C(C(=O)Nc2ccc3c(c2)Cc2ccccc2-3)C2(Cl)C(Cl)=C(Cl)C1(Cl)C2(Cl)Cl` (stereo unspecified), the growth inhibition is reported as 98.7% (active). Work on `CSc1nc(COC(=O)NC(C)C)c(COC(=O)NC(C)C)n1-c1ccccc1` yielded a growth inhibition of 4.2%. In the case of `CC(C)C[NH-].CC(C)C[NH-].[Cl][Pt+2]([Cl])([Cl])[Cl]`, the growth inhibition is reported as 91.5% (active). In the case of `c1ccc(N=c2sc3ccccc3sc2=Nc2ccccc2)cc1`, the growth inhibition is reported as 32.4%. For `[Cl-].[La+3].[O-]/N=C(\c1ccccc1)c1ccccn1.[O-]/N=C(\c1ccccc1)c1ccccn1.[O-]/N=C(\c1ccccc1)c1ccccn1`, the growth inhibition was 40.2%. For `Clc1ccc(SSN2CCCCC2)cc1`, the growth inhibition was 80.3% (active). With `CCC(O)C(O)(c1ccccc1)c1nc2ccccc2s1` (stereo unspecified) the growth inhibition was 5.9%. `ONC(=Nc1cccc2ccccc12)C(=Nc1cccc2ccccc12)NO` gave a growth inhibition of 23.3%.

Test: NCI Yeast Anticancer Drug Screen. Data for the sgs1 mgt1 strain (AID 161);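 also: 0% = growth of cultures given vehicle only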
Conditions: S. cerevisiae sgs1 mgt1 strain, at 5.0 µM (retest, dose inferred, filed as 0.5), hits give high values
Summary of the method: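 Genetically altered yeast, compound exposure, growth inhibition relative to vehicle.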
Work on `NC(=O)NC(=O)N/N=C/c1ccc([N+](=O)[O-])o1` yielded a growth inhibition of 5%. For `O=[N+]([O-])/C=C\c1csc2ccccc12`, the growth inhibition was 97% (active). `O=[N+]([O-])c1ccc2c(c1)CCc1ccccc1-2` showed a growth inhibition of 12%. For `CC1=C(C)CC2C(=O)C(C(O)CC(C)C)=CC(=O)C2C1` (stereo unspecified), the growth inhibition was -5%. Work on `CCC(=O)OC1CCC(C2CCCCC2)CC1` (stereo unspecified) yielded a growth inhibition of 2%. Work on `Cc1cc(C2C(O)C(c3cc(C)on3)C2(C)O)no1` (stereo unspecified) yielded a growth inhibition of 3%. `CC(C)C(Sc1nc(-c2ccccc2)c(-c2ccccc2)[nH]1)C(=O)NN` (stereo unspecified) showed a growth inhibition of -3%. Molecule `C/C(=N\NC(=O)N/N=C(\C)c1ccccn1)c1ccccn1` has a growth inhibition of 7%. With `COC(=O)CCCCCCCCCCC(=O)O` the growth inhibition was -2%. Work on `CCCCCCCCCCCCNC(=O)C[n+]1cccc(C(N)=O)c1` yielded a growth inhibition of -2%. In the case of `Nc1ccccc1N=Cc1ccccc1O`, the growth inhibition is reported as -8%. Molecule `N#Cc1c(-c2ccc(Cl)cc2)c2c(n(C3OC(CO)C(O)C(O)C3O)c1=S)CCCC2` (stereo unspecified) has a growth inhibition of -1%. With `CC(C)(C)CC(C)(C)N[P+](NC(C)(C)CC(C)(C)C)(NC(C)(C)CC(C)(C)C)NC(C)(C)CC(C)(C)C` the growth inhibition was 81% (active). For `CC(=O)OC1C(OC(C)=O)C2C(C)CC3OC(=O)C(C)C3CC2(C)C1OC(C)=O` (stereo unspecified), the growth inhibition was -6%. For `NNC(=O)c1ccc(N)cc1O`, the growth inhibition was -2%. Molecule `Nc1ccc2c(c1)C(=O)c1ccccc1-2` has a growth inhibition of 0%. For `Cc1cn(C(C#N)=C(C#N)C#N)c2ccccc12`, the growth inhibition was -8%. `FC(F)(F)COP1(OCC(F)(F)F)=NP(OCC(F)(F)F)(OCC(F)(F)F)=NP(c2ccccc2)(c2ccccc2)=N1` showed a growth inhibition of 3%. Molecule `O=c1oc(-c2ccccc2Br)ns1` has a growth inhibition of 9%. With `CC(=O)N1C(C(=O)NNc2ccccc2)CSC1c1ccccc1` (stereo unspecified) the growth inhibition was 75% (active). With `O=[N+]([O-])/C=C/c1cc2c(ccc3ccccc32)[nH]1` the growth inhibition was 88% (active). `CN(C)CCCC1(c2ccccc2)SC(C)(C)c2ccc(Cl)cc21` (stereo unspecified) gave a growth inhibition of 0%. With `O=c1[nH]c2ccccc2c2oc3ccccc3c12` the growth inhibition was -4%. In the case of `O=C(c1ccccc1)c1cn(/N=C\c2ccccc2)c(=O)nc1-c1ccccc1`, the growth inhibition is reported as 2%. Molecule `Cc1ccc(S(=O)(=O)OCCc2ccc(Cl)cc2)cc1` has a growth inhibition of -6%. In the case of `COC(=O)CC1(O)c2cc(OC)c3cccc(OC)c3c2CCC1(C)C(=O)OC` (stereo unspecified), the growth inhibition is reported as 85% (active). `CC(C)CC(NC(=O)SCc1ccccc1)C(=O)O` (stereo unspecified) showed a growth inhibition of -1%. Molecule `COc1ccc(/C=C/c2ccnc3ccccc23)cc1` has a growth inhibition of 22%. For `N#CC1=C(N)OC(/C=C/c2ccccc2)=C(C#N)C1c1ccccc1` (stereo unspecified), the growth inhibition was 30%. For `COc1ccc(C(=O)C(CN2CCOCC2)CN2CCOCC2)cc1`, the growth inhibition was 23%. With `N/N=C(/N)SCCCCCCCCCCS/C(N)=N/N` the growth inhibition was -35%. With `OC(CBr)C[n+]1cccc2cc(Cl)ccc21` (stereo unspecified) the growth inhibition was -1%. `O=C(O)C1C(C(=O)Nc2ccc3c(c2)Cc2ccccc2-3)C2(Cl)C(Cl)=C(Cl)C1(Cl)C2(Cl)Cl` (stereo unspecified) gave a growth inhibition of 47%. Molecule `CSc1nc(COC(=O)NC(C)C)c(COC(=O)NC(C)C)n1-c1ccccc1` has a growth inhibition of -19%. For `CC(C)C[NH-].CC(C)C[NH-].[Cl][Pt+2]([Cl])([Cl])[Cl]`, the growth inhibition was 70% (active). For `c1ccc(N=c2sc3ccccc3sc2=Nc2ccccc2)cc1`, the growth inhibition was 71% (active). Work on `[Cl-].[La+3].[O-]/N=C(\c1ccccc1)c1ccccn1.[O-]/N=C(\c1ccccc1)c1ccccn1.[O-]/N=C(\c1ccccc1)c1ccccn1` yielded a growth inhibition of 31%. In the case of `Clc1ccc(SSN2CCCCC2)cc1`, the growth inhibition is reported as 2%. Molecule `CCC(O)C(O)(c1ccccc1)c1nc2ccccc2s1` (stereo unspecified) has a growth inhibition of -7%. In the case of `ONC(=Nc1cccc2ccccc12)C(=Nc1cccc2ccccc12)NO`, the growth inhibition is reported as 8%.
